# Measurements reported in PubChem BioAssay (NCATS).
# “And” between values parts separate entries of the source, which are not always exact repeats. Equal entries are not always repeated. Inconclusive results are not listed. The source holds several records for some structures; these can differ, active in one and inactive in another. The source made the active and inactive calls. Unless noted, calls come from the whole dose curve; as a rule, active = well fitted curve in the direction sought with a large enough effect; inconclusive = small, poorly fitted or top-dose-only effect, or another doubt; inactive = no such curve, though single readings can be large; an effect the other way counts as inactive or inconclusive.
# How the values were obtained:
# [1] = target: T1, Hexokinase-4 (Homo sapiens) + Glucokinase regulatory protein (Homo sapiens) (UniProt P35557+Q14397); assay: qHTS assay for inhibitors of recombinant human GCK-GKRP interaction: ADP-Glo assay (AID 743206);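 note: plate controls were DMSO plus enzyme for no effect and no enzyme for full effect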
# Outline: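 Pin-transferred compounds meet a 15 nM GST-GCK/15 nM FLAG-GKRP/2 uM S6P mix (dispense concentrations). ATP is then added to 0.4 mM final with 5 mM glucose, and the reaction runs 60 min at room temperature. ADP is quantified luminescently.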
# [2] = target: T1, Hexokinase-4 (Homo sapiens) + Glucokinase regulatory protein (Homo sapiens); assay: qHTS assay for inhibitors of recombinant human GCK-GKRP interaction: HTRF assay (AID 743207);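 note: 0% = DMSO with GCK present and -100% = DMSO wells lacking GCK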
# Outline: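 HTRF read-out (ex 320 nm; 615/665 nm emission) after 60 min RT equilibration of 5 nM GST-GCK, 5 nM FLAG-GKRP, 2 uM S6P, compound and anti-FLAG/anti-GST detection antibodies; signal normalized between DMSO wells with and without GCK.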
# [3] = qHTS Assay for Identifying Gametocytocidal Compounds (AID 743244); note: potency is the fitted concentration of half-maximal effect;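 for max response: % is set by controls: 0 for no effect and ±100 for the full control effect; actives lower the fluorescent signal which means gametocytes are killed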; settings: P. falciparum 3D7 stage III-V gametocytes, alamarBlue, 72 h; max response: stronger effect = lower value
# Outline: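 Fluorescence at Ex 525/Em 598 nm, recorded 24 h after alamarBlue addition, reports residual metabolic activity of 3D7 gametocytes (stages III–V) following 72 h compound exposure at 37 °C, 5% CO2.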
# [4] = qHTS assay for cell viability of HEK293 cells (AID 743288); settings: ATP luminescence (CellTiter-Glo), 18 h; max response: stronger effect = lower value; note: nearly all actives have a fitted effect of over 50% in size; note: potency is the fitted concentration of half-maximal effect; for max response: % is set by controls: 0 for no effect and ±100 for the full control effect
# Outline: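 ATP luminescence (CellTiter-Glo) reports metabolically competent cell number after parental HEK293 cells, 2,000/well, were treated with DMSO-dissolved compounds for 18 h at 37 C; reagent incubation 30 min, room temperature.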
# [5] = qHTS assay for cell viability of the p53RE-bla HCT-116 cell line (AID 743292); note: % is set by controls: 0 for no effect and ±100 for the full control effect; nearly all actives have a fitted effect of over 55% in size
# Outline: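 Compound-exposed HCT-116 (p53RE-bla) cells, 4,000 per well, were kept 16 h at 37 C following a 5 h preincubation. Cell number was estimated from total ATP by CellTiter-Glo luminescence read after 30 min at room temperature.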
# [6] = qHTS profiling of the MIPE4 collection as inhibitors of Plasmodium falciparum (3D7) proliferation (AID 743344; call rule not given here;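 note: scaled between DMSO vehicle wells and 0.29 µM artemisinin as full inhibition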); settings: P. falciparum 3D7 in erythrocytes, SYBR Green DNA fluorescence, 72 h; at 28.5 µM (top of the series) unless noted
# Outline: (§1)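 Parasite DNA was quantified by SYBR Green I fluorescence (ex 485, em 535 nm) after overnight lysis in saponin/Triton buffer at room temperature. Cultures at 0.3% parasitemia and 2.5% hematocrit were first exposed to compound for 72 h at 37 C; signals were normalised to artemisinin (0.29 uM) and vehicle wells.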
# [7] = qHTS profiling of the MIPE4 collection as inhibitors of Plasmodium falciparum (DD2) proliferation (AID 743345; call rule not given here); settings: P. falciparum Dd2 in erythrocytes, SYBR Green DNA, 72 h; at 28.5 µM (top of the series) unless noted
# Outline: as §1
# [8] = qHTS profiling of the MIPE4 collection as inhibitors of Plasmodium falciparum (DD2) proliferation (Rep 2) (AID 743346; call rule not given here); settings: P. falciparum Dd2 in erythrocytes, SYBR Green DNA, 72 h; at 28.5 µM (top of the series) unless noted
# Outline: as §1
# [9] = qHTS profiling of the MIPE4 collection as inhibitors of Plasmodium falciparum (HB3) proliferation (AID 743347; call rule not given here;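 note: plate controls were DMSO vehicle wells for no effect and artemisinin wells for full effect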); settings: P. falciparum HB3 in erythrocytes, SYBR Green DNA, 72 h; at 28.5 µM (top of the series) unless noted
# Outline: as §1
# [10] = High-throughput drug toxicity screening in the BPDCN cell line Gen2.2 (AID 1224824; call rule not given here;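 note: cells exposed to compounds for 48 h before reading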); settings: Gen2.2 BPDCN cells; at 45.8 µM (top of the series) unless noted
# Outline: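 CellTiter-Glo luminescence after 48 h compound exposure of Gen2.2 cells; percent activity set with DMSO as 100% and bortezomib (9.2 uM final) as 0%. Cells seeded at 500 per well, RPMI + 10% FBS, 37 °C.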
# [11] = High-throughput drug toxicity screening in the BPDCN cell line Cal-1 (AID 1224825; call rule not given here); settings: Cal-1 BPDCN cell viability, qHTS; at 45.8 µM (top of the series) unless noted
# Outline: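 CellTiter-Glo luminescence after 48 h compound exposure; percent activity scaled with DMSO as 100% and bortezomib (9.2 uM final) as 0%. Cal-1 cells seeded at 500/well in RPMI, 10% FBS, no phenol red.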
# [12] = qHTS assay for measurement of the activity of small molecule inhibitors on Zika virus induced Caspase-3 activity in human iPSC derived neural progenitor cells (hNPCs) (AID 1224857); note: nearly all actives have a fitted effect of over 65% in size; note: potency is the fitted concentration of half-maximal effect
# Outline: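 Zika virus (2 FFU/cell) infection of human iPSC-derived NPCs, 6 h, following 1 h compound preincubation. Read-out: Caspase-Glo 3/7 luminescence.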
# [13] = qHTS assay for measurement of the activity of small molecule inhibitors on Zika virus induced Caspase-3 activity in human astrocytoma cells (AID 1224859); note: potency is the fitted concentration of half-maximal effect
# Outline: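 Caspase activation in ZIKV-infected SNB-19 cells (2 FFU/cell, 6 h) measured by Caspase-Glo 3/7 luminescence after 30 min RT; compound pre-incubated 1 h; normalised to uninfected and infected controls.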
# [14] = qHTS Screen of the MIPE 4.0 Collection Against Ewings Sarcoma (RDES) (AID 1259252); note: nearly all actives have a fitted effect of over 35% in size; note: potency is the fitted concentration of half-maximal effect
# Outline: (§2)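 Dose series incubated 48 h with cells in RPMI plus 5% FBS, glutamine and penicillin/streptomycin; cell viability then quantified via CellTiter-Glo.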
# [15] = qHTS Screen of the MIPE 4.0 Collection Against Ewings Sarcoma (TC71) (AID 1259253); note: nearly all actives have a fitted effect of over 40% in size; note: potency is the fitted concentration of half-maximal effect
# Outline: as §2
# [16] = qHTS Screen of the MIPE 4.0 Collection Against Ewings Sarcoma (EW8) (AID 1259255); note: nearly all actives have a fitted effect of over 35% in size; note: potency is the fitted concentration of half-maximal effect;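 for viability: 100% = DMSO-treated cells and 0% = medium-only wells without cells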
# Outline: as §2
# [17] = qHTS Screen of the MIPE 4.0 Collection Against Ewings Sarcoma (TC32) (AID 1259256); note: nearly all actives have a fitted effect of over 45% in size; note: potency is the fitted concentration of half-maximal effect
# Outline: as §2
# [18] = qHTS profiling for inhibitors of Plasmodium falciparum (3D7) proliferation (AID 743322);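 note: infected erythrocytes exposed to compound for 72 h before lysis; 100% = DMSO vehicle wells and 0% = 0.29 µM artemisinin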; settings: P. falciparum 3D7 proliferation, at 28.7 µM (top of the series)
# Outline: as §1
# [19] = qHTS profiling for inhibitors of Plasmodium falciparum (DD2) proliferation (AID 743323; call rule not given here); settings: at 28.7 µM (top of the series), lower = more inhibition
# Outline: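 Parasite DNA quantified by SYBR Green fluorescence (ex 485, em 535 nm) after saponin/Triton lysis and overnight dark incubation. Cultures: 0.3% parasitemia, 2.5% hematocrit, 72 h, 37 C; data scaled between DMSO and 0.29 uM artemisinin.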
# T1 sequence (P35557 whole entry, looked up): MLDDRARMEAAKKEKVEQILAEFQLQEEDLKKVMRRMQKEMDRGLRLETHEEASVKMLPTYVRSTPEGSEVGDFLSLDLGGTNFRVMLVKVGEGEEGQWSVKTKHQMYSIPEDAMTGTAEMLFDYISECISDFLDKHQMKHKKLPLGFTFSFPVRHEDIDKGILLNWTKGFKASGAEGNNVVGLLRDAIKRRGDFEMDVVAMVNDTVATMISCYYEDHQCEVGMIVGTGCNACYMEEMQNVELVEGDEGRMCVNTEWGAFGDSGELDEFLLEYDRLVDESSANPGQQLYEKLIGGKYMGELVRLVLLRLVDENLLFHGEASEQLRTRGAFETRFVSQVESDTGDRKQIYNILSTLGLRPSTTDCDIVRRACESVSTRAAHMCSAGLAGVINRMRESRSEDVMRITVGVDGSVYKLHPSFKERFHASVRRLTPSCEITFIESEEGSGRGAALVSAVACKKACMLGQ
# T1 sequence (Q14397 whole entry, looked up): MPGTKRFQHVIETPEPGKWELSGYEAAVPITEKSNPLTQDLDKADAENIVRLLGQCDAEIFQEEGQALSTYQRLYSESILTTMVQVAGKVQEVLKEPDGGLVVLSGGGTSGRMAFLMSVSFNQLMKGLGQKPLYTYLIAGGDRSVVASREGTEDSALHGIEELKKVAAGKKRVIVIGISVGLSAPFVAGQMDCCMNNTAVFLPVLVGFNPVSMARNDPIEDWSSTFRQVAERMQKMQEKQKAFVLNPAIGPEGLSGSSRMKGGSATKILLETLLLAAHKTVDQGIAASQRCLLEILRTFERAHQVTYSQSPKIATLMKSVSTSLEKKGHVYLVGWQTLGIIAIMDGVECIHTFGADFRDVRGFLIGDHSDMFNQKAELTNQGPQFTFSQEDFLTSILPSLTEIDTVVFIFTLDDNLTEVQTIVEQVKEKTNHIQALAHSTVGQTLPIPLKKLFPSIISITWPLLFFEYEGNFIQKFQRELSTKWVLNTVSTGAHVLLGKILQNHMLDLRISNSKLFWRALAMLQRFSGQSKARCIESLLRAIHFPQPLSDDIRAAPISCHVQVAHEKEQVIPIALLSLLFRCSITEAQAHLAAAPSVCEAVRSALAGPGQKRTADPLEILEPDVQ
structure (smiles),measurement,setting,value
Cc1cn([C@H]2C[C@H](N=[N+]=[N-])[C@@H](CO)O2)c(=O)[nH]c1=O,Potency,[1],inactive
same,Potency,[2],inactive
same,max response,[3],21.9% (inactive) and 0.942% (inactive) and 16% (inactive)
same,max response,[4],-21.7% (inactive)
same,Potency,[5],inactive
same,"parasite growth, % of DMSO control",[6],412%
same,"parasite growth remaining, % of DMSO control (lower = more inhibition)",[7],109%
same,"parasite growth, % of control (lower = inhibition)",[8],117%
same,"growth, % of control",[9],588%
same,"cell viability, % of control (lower = more cytotoxic)",[10],59.6%
same,viability (% of control),[11],78.5%
same,Potency,[12],inactive
same,Potency,[13],inactive
same,Potency,[14],inactive
same,Potency,[15],inactive
same,Potency,[16],inactive
same,Potency,[17],inactive
O=C1c2c(O)ccc(O)c2C(=O)c2c(NCCNCCO)ccc(NCCNCCO)c21,Potency,[1],inactive
same,Potency,[2],inactive
same,Potency,[3],7.94 µM (active) and 1.41 µM (active)
same,"parasite growth, % of DMSO control",[6],0.962%
same,"parasite growth remaining, % of DMSO control (lower = more inhibition)",[7],1.83%
same,"parasite growth, % of control (lower = inhibition)",[8],5.92%
same,"growth, % of control",[9],0.795%
same,"cell viability, % of control (lower = more cytotoxic)",[10],6.11%
same,viability (% of control),[11],2.98%
same,Potency,[12],inactive
same,Potency,[13],inactive
same,Potency,[14],0.166 µM (active)
same,Potency,[15],0.0935 µM (active)
same,Potency,[16],0.059 µM (active)
same,Potency,[17],inactive
CN1CCC(=C2c3ccccc3C=Cc3ccccc32)CC1,Potency,[1],inactive
same,Potency,[2],inactive
same,"parasite growth, % of DMSO control",[6],15%
same,"parasite growth, % of control (lower = inhibition)",[8],35.3%
same,"growth, % of control",[9],12.5%
same,"cell viability, % of control (lower = more cytotoxic)",[10],106%
same,viability (% of control),[11],35%
same,Potency,[12],inactive
same,Potency,[13],inactive
same,Potency,[14],9.35 µM (active)
same,Potency,[15],16.6 µM (active)
Cn1ccc2cc3c(cc21)CCN3C(=O)Nc1cccnc1,Potency,[1],inactive
same,Potency,[2],inactive
same,max response,[3],16% (inactive) and 23.5% (inactive)
same,remaining parasite growth % (stronger effect = lower value),[18],25%
same,"activity, percent of control",[19],23%
same,"parasite growth, % of DMSO control",[6],23.4%
same,"parasite growth remaining, % of DMSO control (lower = more inhibition)",[7],72.7%
same,"parasite growth, % of control (lower = inhibition)",[8],13.8%
same,"growth, % of control",[9],56%
same,"cell viability, % of control (lower = more cytotoxic)",[10],100%
same,viability (% of control),[11],69.5%
same,Potency,[12],inactive
same,Potency,[13],inactive
same,Potency,[14],16.6 µM (active)
same,Potency,[15],23.5 µM (active)
CC[N+](CC)(CC)CCOc1cccc(OCC[N+](CC)(CC)CC)c1OCC[N+](CC)(CC)CC,Potency,[1],inactive
same,Potency,[2],inactive
same,max response,[3],4.54% (inactive) and -6.53% (inactive)
same,"parasite growth remaining, % of DMSO control (lower = more inhibition)",[7],104%
same,"cell viability, % of control (lower = more cytotoxic)",[10],124%
same,viability (% of control),[11],111%
same,Potency,[12],inactive
same,Potency,[13],inactive
same,Potency,[14],inactive
same,Potency,[15],inactive
same,Potency,[16],inactive
same,Potency,[17],inactive
O=C(Nc1ccc([N+](=O)[O-])cc1Cl)c1cc(Cl)ccc1O,Potency,[1],inactive
same,Potency,[2],inactive
same,Potency,[4],7.08 µM (active)
same,"parasite growth, % of DMSO control",[6],5.14%
same,"parasite growth, % of control (lower = inhibition)",[8],6.93%
same,"growth, % of control",[9],3.45%
same,"cell viability, % of control (lower = more cytotoxic)",[10],10.1%
same,viability (% of control),[11],20.3%
same,Potency,[12],inactive and 1.05 µM (active)
same,Potency,[13],2.82 µM (active) and 1.18 µM (active) and 1 µM (active)
same,Potency,[14],16.6 µM (active)
same,Potency,[15],1.32 µM (active)
same,Potency,[16],16.6 µM (active)
same,Potency,[17],1.32 µM (active)
Nc1c2c(nc3ccccc13)CCCC2,Potency,[1],inactive
same,Potency,[2],inactive
same,Potency,[3],8.91 µM (active)
same,max response,[4],-20.1% (inactive)
same,Potency,[5],inactive
same,"parasite growth, % of DMSO control",[6],7.17%
same,"parasite growth, % of control (lower = inhibition)",[8],10.3%
same,"growth, % of control",[9],20.2%
same,"cell viability, % of control (lower = more cytotoxic)",[10],131%
same,viability (% of control),[11],101%
same,Potency,[12],inactive
same,Potency,[13],inactive
same,Potency,[14],26.4 µM (active)
same,Potency,[15],18.7 µM (active)
same,Potency,[16],18.7 µM (active)
